In PubChem BioAssay (EPA / NIEHS):
Several values for one entry are separate records, joined by “and”; a condition that tells them apart may be missing. Equal entries are not always repeated. Some compounds were tested as several samples or in several runs, with calls that do not always agree. Activity calls are given as the source filed them. How the source made its calls: active means hit-call score of the fitted dose curve at least 0.9, where 1 is the maximum; inactive means score below 0.9.

Read-out: CD69, CD69 (gene 969)
Test: BSK_IMphg_CD69: BioMAP Diversity Plus: IMphg Assay for CD69 Biomarker Activity (AID 2284257)
Settings: primary human endothelial cells with macrophages
How it was run: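 Readout is ELISA for CD69 in primary human venular endothelial cell/macrophage co-culture, taken at 24 h post-dosing. SRB staining of parallel cultures gauged overt cytotoxicity; signal increase versus DMSO defined activity.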

SMILES	outcome	AC50
C=CC(=O)OCCC(F)(F)C(F)(F)C(F)(F)C(F)(F)F	inactive	
OCC(F)(F)C(F)(F)C(F)(F)C(F)(F)C(F)(F)C(F)(F)CO	inactive	
NCC(F)(F)C(F)(F)C(F)(F)C(F)(F)C(F)(F)C(F)(F)C(F)(F)C(F)(F)F	inactive	
O=S(=O)(OCC(F)(F)F)C(F)(F)C(F)(F)C(F)(F)C(F)(F)F	inactive	
O=S(=O)(O)CCC(F)(F)C(F)(F)C(F)(F)C(F)(F)F	inactive	
O=C(O)C(F)(F)C(F)(F)C(F)(F)OC(F)(C(F)(F)F)C(F)(F)F	inactive	
O=C(F)C1(F)C(F)(F)C(F)(F)C(F)(F)C(F)(F)C1(F)F	inactive	
CNS(=O)(=O)C(F)(F)C(F)(F)C(F)(F)C(F)(F)C(F)(F)C(F)(F)C(F)(F)C(F)(F)F	inactive	
NS(=O)(=O)C(F)(F)C(F)(F)C(F)(F)C(F)(F)C(F)(F)C(F)(F)F		21.7 µM (active) and 30 µM (active)
O=C(O)C(F)(F)C(F)(F)C(F)(F)OC(F)(F)F	inactive	
COC(F)(C(F)F)C(F)(F)F (stereo unspecified)	inactive	
CCOC(=O)CC(=O)C(F)(F)C(F)(F)F	inactive	
CN(C(=O)C(F)(F)C(F)(F)C(F)(F)F)[Si](C)(C)C	inactive	
NC(=O)C(F)(F)C(F)(F)C(F)(F)C(F)F	inactive	
O=S(=O)(Cl)C(F)(F)C(F)(F)C(F)(F)C(F)(F)C(F)(F)C(F)(F)C(F)(F)C(F)(F)F	inactive	15.1 µM (active)
O=C(O)C(F)(F)C(F)(F)C(F)(F)C(F)(F)C(F)(F)C(F)(F)C(F)F	inactive	
O=C(O)CCC(F)(F)C(F)(F)C(F)(F)C(F)(F)C(F)(F)C(F)(F)C(F)(F)F	inactive	
CCN(CCO)S(=O)(=O)C(F)(F)C(F)(F)C(F)(F)C(F)(F)C(F)(F)C(F)(F)C(F)(F)C(F)(F)F	inactive	6.74 µM (active)
O=C(O)C(F)(F)C(F)(F)C(F)(F)C(=O)O	inactive	

Read-out: Eotaxin 3, CCL26 (gene 10344)
Test: BSK_BF4T_Eotaxin3: BioMAP Diversity Plus: BF4T Assay for Eotaxin 3 Biomarker Activity (AID 2284258)
Settings: primary human bronchial epithelial cells with fibroblasts
How it was run: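 ELISA measurement of Eotaxin-3 after 24 h chemical exposure in a bronchial epithelial/dermal fibroblast co-culture, with DMSO as baseline. Parallel SRB staining (0.1% SRB after 10% TCA fixation, 560 nm) flagged overt cytotoxicity.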

SMILES	outcome	AC50
C=CC(=O)OCCC(F)(F)C(F)(F)C(F)(F)C(F)(F)F	inactive	
OCC(F)(F)C(F)(F)C(F)(F)C(F)(F)C(F)(F)C(F)(F)CO	inactive	
NCC(F)(F)C(F)(F)C(F)(F)C(F)(F)C(F)(F)C(F)(F)C(F)(F)C(F)(F)F	inactive	
O=S(=O)(OCC(F)(F)F)C(F)(F)C(F)(F)C(F)(F)C(F)(F)F	inactive	
O=S(=O)(O)CCC(F)(F)C(F)(F)C(F)(F)C(F)(F)F	inactive	
O=C(O)C(F)(F)C(F)(F)C(F)(F)OC(F)(C(F)(F)F)C(F)(F)F	inactive	
O=C(F)C1(F)C(F)(F)C(F)(F)C(F)(F)C(F)(F)C1(F)F	inactive	
CNS(=O)(=O)C(F)(F)C(F)(F)C(F)(F)C(F)(F)C(F)(F)C(F)(F)C(F)(F)C(F)(F)F		3.88 µM (active) and 220 nM (active)
NS(=O)(=O)C(F)(F)C(F)(F)C(F)(F)C(F)(F)C(F)(F)C(F)(F)F	inactive	
O=C(O)C(F)(F)C(F)(F)C(F)(F)OC(F)(F)F	inactive	
COC(F)(C(F)F)C(F)(F)F (stereo unspecified)	inactive	
CCOC(=O)CC(=O)C(F)(F)C(F)(F)F	inactive	
CN(C(=O)C(F)(F)C(F)(F)C(F)(F)F)[Si](C)(C)C	inactive	
NC(=O)C(F)(F)C(F)(F)C(F)(F)C(F)F	inactive	
O=S(=O)(Cl)C(F)(F)C(F)(F)C(F)(F)C(F)(F)C(F)(F)C(F)(F)C(F)(F)C(F)(F)F		28.3 µM (active) and 19.5 µM (active)
O=C(O)C(F)(F)C(F)(F)C(F)(F)C(F)(F)C(F)(F)C(F)(F)C(F)F	inactive	
O=C(O)CCC(F)(F)C(F)(F)C(F)(F)C(F)(F)C(F)(F)C(F)(F)C(F)(F)F	inactive	726 nM (active)
CCN(CCO)S(=O)(=O)C(F)(F)C(F)(F)C(F)(F)C(F)(F)C(F)(F)C(F)(F)C(F)(F)C(F)(F)F	inactive	
O=C(O)C(F)(F)C(F)(F)C(F)(F)C(=O)O	inactive	
